The nature of assay [1]: NCI Yeast Anticancer Drug Screen. Data for the rad50 strain (AID 155).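 Further: 0% = growth of vehicle-only cultures of the same strain.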 Particulars: S. cerevisiae rad50 strain growth inhibition; at 50.0 µM; active compounds read high. Summed up:
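Vehicle-treated cultures provide the reference for the growth inhibition reported for compound-exposed, repair-deficient yeast.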

Assay [2] is described as follows: NCI Yeast Anticancer Drug Screen. Data for the mec2-1 strain (AID 157). Particulars: S. cerevisiae mec2-1 strain, at 50.0 µM, active compounds read high. Summed up: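 Each compound was tested on mec2-1 yeast, a strain altered in DNA damage repair or cell cycle control. Growth inhibition is reported relative to vehicle.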
Assay [3] in a line: NCI Yeast Anticancer Drug Screen. Data for the sgs1 mgt1 strain (AID 161).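 Further: 0% = growth of cultures given vehicle only.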 The settings on record: S. cerevisiae sgs1 mgt1 strain, at 50.0 µM, active compounds read high. The method in brief: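 Test agents were incubated with a DNA-repair-mutant yeast strain. Growth was then read and compared against vehicle-treated controls.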
Assay [4] in a line: NCI Yeast Anticancer Drug Screen. Data for the cln2 rad14 strain (AID 165).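 Further: 0% = growth equal to vehicle treated cultures.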 Particulars: S. cerevisiae cln2 rad14 strain, at 50.0 µM, active compounds read high. Summed up:
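Test compounds were added to cln2 rad14 yeast cultures; inhibition of growth was then determined by comparison with vehicle treatment.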

The nature of assay [5]: NCI Yeast Anticancer Drug Screen. Data for the bub3 strain (AID 167). The settings on record: S. cerevisiae bub3 mutant strain, at 50.0 µM, active compounds read high. The method in brief: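 Mutant yeast screening strain plus compound; vehicle-treated cultures serve as the 0% inhibition reference.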
The nature of assay [6]: NCI Yeast Anticancer Drug Screen. Data for the mlh1 rad18 strain (AID 175). Particulars: S. cerevisiae mlh1 rad18 strain growth inhibition; at 50.0 µM; active compounds read high. Summed up: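 Inhibition values reflect reduced growth of mutant yeast versus vehicle-treated controls following compound exposure; the mutations affect DNA damage repair.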

The panel holds about 79,000 compounds, 15% with a hit somewhere; the sample as a whole holds those more often. Unmarked numbers belong to inactive results. Activity calls are given as the source filed them. No stated cut-off is given here; in the data, active means growth inhibition above about 70%; inactive means the rest.

In the case of `S=C(N1CCN(c2cccc(Cl)c2)CC1)N1CCN(c2cccc(Cl)c2)CC1`, the growth inhibition was -7.4% in assay [1]; 13.7% in assay [2]; 23% in assay [3]; 9.6% in assay [4]; 2.1% in assay [5]; 12.7% in assay [6].
In the case of `NC(=S)N/N=C1/CC(=O)N(c2ccccc2)C1c1ccccc1` (stereo not given), the growth inhibition in assay [1] is 32.6%; in assay [2], 13.2%; in assay [3], 37%; in assay [4], -2.8%; in assay [5], 32.4%; in assay [6], 38.9%.
Take `c1ccc(-c2ccc(-c3ccccc3)c3nonc23)cc1`: the growth inhibition was -32.2% in assay [1]; -2.25% in assay [2]; -13.5% in assay [3]; 23.4% in assay [4]; 27.4% in assay [5]; -4.45% in assay [6].
Consider `COC(=O)N1C(C#N)=CCc2ccccc21`, for which the growth inhibition in assay [1] was 26.4%; in assay [2] it was 31.2%; in assay [3] it was 16.9%; in assay [4] it was -6.25%; in assay [5], 3.8%; in assay [6], 5.65%.
Regarding `CCOC(=O)Nc1nc(-c2ccccc2)c(C)s1`, the growth inhibition was -23.2% in assay [1]; -20.8% in assay [2]; -16.8% in assay [3]; -7.1% in assay [4]; -44.9% in assay [5]; -2.15% in assay [6].
`O=[N+]([O-])c1ccc(-c2csc(Nc3ccccn3)n2)o1`: the growth inhibition in assay [1] was 81.1% (active); in assay [2], 38.3%; in assay [3], 84.7% (active); in assay [4], 31.4%; in assay [5], 40.8%; in assay [6] it was 92.5% (active).
As to `COc1cc(C(c2ccc(N(Cc3ccccc3)Cc3ccccc3)cc2NC(C)=O)c2ccc(N(Cc3ccccc3)Cc3ccccc3)cc2NC(C)=O)ccc1O`, the growth inhibition in assay [1] was 2.75%; in assay [2], 2.05%; in assay [3], -11.4%; in assay [4], -8.2%; in assay [5], -5.1%; in assay [6] it was 38.2%.
For `C=CCC1(C)C=C(C)C(=O)C(C)=C1`, the growth inhibition was -6.05% in assay [1]; -7% in assay [2]; 18.6% in assay [3]; 2.55% in assay [4]; 16.2% in assay [5]; 15.1% in assay [6].
Take `Cn1ncc2c(N)nc(NCCO)nc21`: the growth inhibition in assay [1] was 1.1%; in assay [2], 4.75%; in assay [3] it was -4.75%; in assay [4] it was -19.1%; in assay [5], 13.7%; in assay [6], -0.2%.
Regarding `O=S=C1SC2CCCCC2S1` (stereo not given), the growth inhibition is 2.75% in assay [1]; 4.15% in assay [2]; -5.4% in assay [3]; -9.05% in assay [4]; -9.45% in assay [5]; 8.1% in assay [6].
Take `Ic1cc2c(cc1CNCc1ccccc1)OCO2`: the growth inhibition in assay [1] was 11.7%; in assay [2], -19.6%; in assay [3], 26.7%; in assay [4], -56.4%; in assay [5] it was 2.6%; in assay [6], 7.2%.
`CN(/N=C/C=N/N(C)C1=NCCCN1)C1=NCCCN1`: the growth inhibition in assay [1] is -0.95%; in assay [2], 1.15%; in assay [3], 3.8%; in assay [4], 9.1%; in assay [5] it was 13.2%; in assay [6], -6.35%.
`C#CCC1(C(=O)OCC)C(=O)c2ccccc2N(C)C1=O` (stereo not given): the growth inhibition in assay [1] is 16.9%; in assay [2] it was 1.55%; in assay [3] it was 31.1%; in assay [4], 11.4%; in assay [5], 14%; in assay [6], 6.95%.
`CCCC(C)C(=O)OC(C)CC(C)C` (stereo not given): the growth inhibition in assay [1] is 31%; in assay [2], 15.9%; in assay [3] it was 21.9%; in assay [4], -0.75%; in assay [5] it was 20.9%; in assay [6], 15.6%.
Turning to `CCN(CC)CCOC(NC(C)=O)(c1ccccc1)c1ccccc1`, the growth inhibition in assay [1] is 3.5%; in assay [2], -9.55%; in assay [3] it was 9.85%; in assay [4], 1.55%; in assay [5], 14.8%; in assay [6] it was 20%.
With `Cc1ccc(N2C(=O)/C(=C/c3ccc(N(CCC#N)CCC#N)cc3C)N=C2c2cc([N+](=O)[O-])ccc2Cl)cc1`, the growth inhibition in assay [1] is 8.85%; in assay [2] it was 14.5%; in assay [3], 32.6%; in assay [4], 35.2%; in assay [5], 30.4%; in assay [6], 19.9%.
Consider `O=C(O)/C=C/c1c(Cl)cccc1Cl`, for which the growth inhibition in assay [1] is -14.6%; in assay [2], -8.05%; in assay [3], -11.9%; in assay [4], -37.2%; in assay [5] it was -18.1%; in assay [6], -5.8%.
`CCCCC1(O)c2ccc3ccccc3c2C(O)(CCCC)c2cccc(-c3ccccc3)c21` (stereo not given): the growth inhibition in assay [1] is 24.1%; in assay [2], -0.05%; in assay [3] it was 10.2%; in assay [4] it was -1.75%; in assay [5], -3.15%; in assay [6], 38.8%.
Consider `CC1=C(C(=O)NCc2ccccc2)C(c2cccc([N+](=O)[O-])c2)C(C(=O)NCc2ccccc2)=C(C)N1`, for which the growth inhibition in assay [1] was 19.6%; in assay [2] it was 17.2%; in assay [3], 9.05%; in assay [4], 22.7%; in assay [5], 19.2%; in assay [6], 33.7%.
Regarding `CNC1C(CO)OC(n2cnc3c(N)ncnc32)C1O` (stereo not given), the growth inhibition in assay [1] is 1.85%; in assay [2], -9.55%; in assay [3] it was 3.75%; in assay [4] it was -60.8%; in assay [5] it was 2.75%; in assay [6], -13.2%.

(Values after PubChem BioAssay (NCI).)
